In the library only some 3.2% were active in any assay of this set; here they are far more common.
TMEM16A act – activators or potentiators of mouse TMEM16A chloride channel; Q8BHY3; HEK293 TMEM16A/YFP-H148Q/I152L, iodide quench fluorescence; stronger effect = lower value; B-score at 10 µM; 340,000 tested, 0.3% active; AID 623877;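 active = fluorescence-ratio B-score plate-corrected deviation score at least 3 library SD below zero, with starting fluorescence score within 5 deviations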;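 note: channel opened by trigger with iodide after compound preincubation; score built on the fluorescence ratio of max minus min over baseline; more negative score means more quench and so TMEM16A activation or potentiation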
CHT inh – human CHT choline transport inhibition; Q9GZV3; CHT-expressing cells, membrane potential dye, choline response; stronger effect = lower value; B-score at 10 µM; 310,000 tested, 0.86% active;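 active = B-score over 3 SD under the library average, and starting fluorescence ratio not unusually high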;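 note: choline stimulus applied at its EC90 after an EC20 pre-addition; B-score computed on integrated fluorescence ratio after choline addition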
Rce1 inhib – inhibitors of yeast Ras-converting enzyme; Q03530; calls only; 290,000 tested, 0.27% active; yeast membranes, quenched prenylated peptide cleavage fluorescence;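 active = fall in fluorescence gain of 50% or more versus controls, with final raw signal at or below 3038400; inconclusive = same 50% fall but final raw signal above 3038400; inactive = fall in fluorescence gain under 50%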;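 note: plate controls were neutral control wells for no effect and wells lacking membranes for full effect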
ANO1 block – mouse TMEM16A channel inhibition, primary screen. normalized B-score (activity score, 25-100; higher = stronger inhibition) at 10 µM. HEK293 TMEM16A/YFP iodide influx fluorescence, ionomycin. AID 588511. 310,000 tested, 1.2% active;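 active = ratio plate-corrected score three or more library SD toward inhibition, starting fluorescence score within five deviations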;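 note: score derived from kinetic fluorescence span divided by baseline fluorescence per well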
CHT allo act – allosteric activators of human choline transporter CHT; Q9GZV3; CHT-expressing cells, membrane potential dye, choline EC20; stronger effect = higher value; LV-AA mutant CHT in HEK293 cells; B-score at 10 µM; 310,000 tested, 0.49% active;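 active = initial fluorescence not abnormally high and integrated response B-score, plate-corrected, over 3 SD above library mean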
Kir21 inh – Kir2.1 (mouse) channel inhibition. P35561. HEK293-Kir2.1, FluxOR thallium flux fluorescence; stronger effect = lower value. B-score at 10 µM. 310,000 tested, 0.85% active. AID 1672;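 active = fluorescence ratio B-score at or below minus 3 SD of library scores, with starting-brightness B-score within 2 SD, cut at about -4.2 in these data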;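 note: channel flux triggered by added potassium and thallium sulfate stimulus; B-score of peak minus minimum fluorescence over baseline after thallium stimulus; more negative B-score means stronger Kir2.1 block with less thallium influx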
Target sequence (P35561 whole entry, looked up): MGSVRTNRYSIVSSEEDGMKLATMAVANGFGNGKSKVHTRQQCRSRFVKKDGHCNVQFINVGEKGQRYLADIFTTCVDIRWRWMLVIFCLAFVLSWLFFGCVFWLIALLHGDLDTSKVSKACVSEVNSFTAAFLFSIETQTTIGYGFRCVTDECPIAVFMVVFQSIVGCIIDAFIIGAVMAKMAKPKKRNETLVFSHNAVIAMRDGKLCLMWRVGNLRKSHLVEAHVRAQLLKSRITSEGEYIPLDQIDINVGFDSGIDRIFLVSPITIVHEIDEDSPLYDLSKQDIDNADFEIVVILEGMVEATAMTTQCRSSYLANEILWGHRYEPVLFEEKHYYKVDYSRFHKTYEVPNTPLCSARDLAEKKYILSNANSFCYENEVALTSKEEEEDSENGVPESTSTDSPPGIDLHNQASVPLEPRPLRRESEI
CHT act confirm – confirmation of human choline transporter (CHT) activators; shares compounds with CHT allo act; CHT-expressing cells, membrane potential dye fluorescence (FDSS); % of choline EC20–EC90 response window; HEK293 expressing CHT LV-AA mutant; choline added at its EC20; activation, % at 10 µM; 2,500 tested, 91% active; AID 504833;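 active = primary screen active, with duplicate mean activation above negative control mean plus 3 SD, cut at about 11% in these data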
HEK293 MP dye – counter-screen for CHT activators: effect in parental HEK293 cells; membrane potential dye fluorescence (FDSS); measured after EC20 choline addition; ratio readout change at 10 µM, hits read low; 2,500 tested, 62% active; shares compounds with CHT allo act; AID 623908;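 active = duplicate-averaged ratio beyond 3 SD from buffer wells, up or down, though filed actives are nearly all decreases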
Active calls of the source: *; i = inactive; ? = inconclusive; · = no result shown.

SMILES | TMEM16A act | CHT inh | Rce1 inhib | ANO1 block | CHT allo act | Kir21 inh | CHT act confirm | HEK293 MP dye
COc1ccccc1NS(=O)(=O)c1ccc(-c2cnc(C3CC3)o2)cc1 | i | i | i | i | i | -1.1 | 24* | i
Cc1cc(OCCN2CCN(S(=O)(=O)c3ccccc3F)CC2)ccc1C(C)C | i | · | · | · | · | · | · | ·
COc1ccc(C(=O)CNC2=NCCC2)cc1 | i | i | i | i | 8.2* | 0.04 | 57* | -47*
CCOc1ccc(S(=O)(=O)Nc2cccc(C(=O)NCC(c3ccco3)N3CCCC3)c2)cc1 (configuration not stated) | i | · | · | · | · | · | · | ·
COc1cc2c(cc1OC)C(c1ccc(Cl)cc1)=NCC2 | i | i | i | i | i | -3.2 | 63* | -79*
O=C(CSc1n[nH]c(=O)n1C1CC1)c1c[nH]c2ccccc12 | i | · | · | · | · | · | · | ·
O=S(=O)(NCCc1ccccc1)c1ccc(Cl)nc1 | i | i | i | i | i | 2 | · | ·
COC(=O)CNC(c1ccccc1)c1cc(Br)ccc1NC(=O)CNC(=O)OCc1ccccc1 (configuration not stated) | i | i | i | i | 6.3* | 1.2 | 47* | i
Cc1ccc(C)c(NC(=O)CCC(=O)NNC(=S)Nc2ccccc2)c1 | i | i | i | i | i | 0.09 | · | ·
Cc1cc(C)c(S(=O)(=O)c2ccccc2C)c(N(C)C)n1 | i | i | i | i | i | -1.9 | · | ·
C[n+]1cn(/N=C/c2ccccc2)c2ccccc21 | i | i | i | i | 6.6* | -0.29 | 56* | -55*
Cc1cc(C)nc(N2CCC(C(=O)NCc3ccccc3)CC2)n1 | i | i | i | i | i | 1.4 | · | ·
CSCCC(NC(=O)COc1ccccc1)C(=O)N1CCN(c2ccccc2O)CC1 (configuration not stated) | i | i | i | i | i | -1.8 | · | ·
CCOc1ccc(CNC2CCCc3ccccc32)cc1 (configuration not stated) | i | i | i | i | i | -0.05 | · | ·
C/C(=N\Nc1ccc(Cl)c(C(=O)O)c1)c1ccccn1 | i | i | i | i | i | -0.01 | · | ·
CCOC(=O)C1(Cc2ccccc2)CCN(CC2CC=CCC2)CC1 (configuration not stated) | i | i | · | i | i | -1.3 | 2 | i
COc1ccc2c(c1)c1ncn(CCCN3CCOCC3)c(=O)c1n2C | i | i | ? | i | i | 0.15 | 44* | -39*
Cc1c(O)ccc2c(CN3CCN(CCO)CC3)cc(=O)oc12 | i | i | i | i | 17* | -0.01 | 66* | -70*
CS(=O)(=O)Nc1cccc(C2=NN(C(=O)c3ccco3)C(c3cccs3)C2)c1 (configuration not stated) | i | i | i | i | i | 0.59 | · | ·
COCCNC(=O)c1c(N)n(/N=C/c2cccs2)c2nc3ccccc3nc12 | i | i | i | i | i | 0.86 | 28* | i
CCOc1ncccc1C(=O)N1CCN(c2cc(Cl)ccc2C)CC1 | i | i | i | i | 14* | 0.97 | 45* | i
COc1ccc(C(N)=O)c(OCC(=O)Nc2cc(C)on2)c1 | i | · | · | · | · | · | · | ·
CN(CC1CCCCO1)C(=O)c1cc(COc2ccc(F)cc2Cl)on1 (configuration not stated) | i | i | i | i | i | -1.3 | · | ·
CC[n+]1c(/C=C/c2ccc(OC(C)=O)c(OC)c2)ccc2ccccc21 | i | i | i | i | 7.2* | -0.05 | 45* | -74*
CCCCn1c(N)c(N(CC(C)C)C(=O)CSCC(=O)Nc2ccc(OC)cc2)c(=O)[nH]c1=O | i | i | i | i | i | 2 | 4 | i
SMILES | TMEM16A act | CHT inh | Rce1 inhib | ANO1 block | CHT allo act | Kir21 inh | CHT act confirm | HEK293 MP dye
CN1CCCC1CCNc1ccc2c(=O)c3ccccc3oc2c1 (configuration not stated) | i | i | ? | i | 6.4* | -1.4 | 53* | -22*
Cc1ccc(NCC(=O)Nc2ccc(Br)cc2)cc1F | i | i | i | i | i | -0.54 | · | ·
OCCN1CCN(c2ncnc3ccc(Br)cc23)CC1 | i | i | i | i | 13* | -3 | 38* | -30*
CCN(CC)CC#CCOC(c1ccccc1)c1ccccc1 | i | i | i | i | i | -3 | · | ·
O=S(=O)(c1ccccc1)N1CCN(c2nc(-c3cccnc3)nc3ccccc23)CC1 | i | · | · | · | · | · | · | ·
CCOC(=O)c1c(C)[nH]c(C)c1S(=O)(=O)N1CCN(C(=O)c2ccco2)CC1 | i | i | i | i | i | 0.39 | · | ·
CCC1CCCCN1CCCNC(=O)C1CCN(Cc2nc(-c3ccc(Cl)cc3)oc2C)CC1 (configuration not stated) | i | i | i | i | i | -1.2 | 36* | -30*
CCCCCn1c(=O)[nH]c2cc(C(=O)NCCCN3CCCCC3)ccc2c1=O | i | i | i | i | i | -0.76 | · | ·
Cc1noc(C)c1COC(=O)c1ccccc1Oc1ccccc1 | i | i | i | i | i | -5.1* | 14* | i
CC1CCCN(c2c3c(nc4ccccc24)CCCC3)C1 (configuration not stated) | i | i | i | i | i | -2.5 | 20* | i
CCCCn1c(N2CCC(Cc3ccccc3)CC2)nc2c1c(=O)[nH]c(=O)n2C | i | i | i | i | i | -1.1 | 19* | i
COc1ccc(CCNC(=O)Nc2ccc(F)cc2F)cc1OC | i | i | i | i | i | 2 | · | ·
N=c1c2c3c(sc2nc2n1CCC2)CCCC3 | i | i | i | i | i | -1.4 | 48* | -40*
CC(=O)Nc1nc(C)c(Oc2ccc(C)cc2)c(=O)[nH]1 | i | i | i | i | i | 2.3 | · | ·
Cc1nc(NC2=NCN(CCCN3CCOCC3)CN2)nc2c(C)cccc12 | i | i | · | i | i | · | 48* | -56*
CN1CCN(c2nc(N3CCN(CCO)CC3)nc3ccccc23)CC1 | i | i | i | i | 11* | -0.11 | 37* | -102*
Cc1ccc(C[n+]2cccc(-c3ccccc3)c2)c(C)c1 | i | i | i | i | 8.4* | -4.3* | 59* | i

Bioassay records (PubChem BioAssay)
